In PubChem BioAssay (NCI):
About 79,000 compounds went through this panel and 15% of them were active in at least one assay; those are over-represented in the sample as a whole. Active and inactive are the calls of the source. Rule as the data show it: active = growth inhibition above about 70%; inactive = the rest.

How the values were obtained:
[1] = NCI Yeast Anticancer Drug Screen. Data for the rad50 strain (AID 155);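 also: 0% = growth of vehicle-only cultures of the same strain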; conditions: S. cerevisiae rad50 strain growth inhibition; at 50.0 µM; active compounds read high
Method in brief: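 Readout: growth inhibition relative to vehicle-treated cultures. Compound exposure was carried out in a genetically defined yeast strain deficient in DNA damage repair.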

[2] = NCI Yeast Anticancer Drug Screen. Data for the mec2-1 strain (AID 157); conditions: S. cerevisiae mec2-1 strain, at 50.0 µM, active compounds read high
Method in brief: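 Yeast mec2-1 mutant treated with compound. Readout: growth inhibition vs vehicle controls.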

[3] = NCI Yeast Anticancer Drug Screen. Data for the sgs1 mgt1 strain (AID 161);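 also: 0% = growth of cultures given vehicle only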; conditions: S. cerevisiae sgs1 mgt1 strain, at 50.0 µM, active compounds read high
Method in brief: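 Mutant yeast exposed to compound; growth scored against vehicle-only wells.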

[4] = NCI Yeast Anticancer Drug Screen. Data for the cln2 rad14 strain (AID 165);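 also: 0% = growth equal to vehicle treated cultures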; conditions: S. cerevisiae cln2 rad14 strain, at 50.0 µM, active compounds read high
Method in brief: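 cln2 rad14 yeast strain; compound exposure; growth inhibition read vs vehicle controls.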

[5] = NCI Yeast Anticancer Drug Screen. Data for the bub3 strain (AID 167); conditions: S. cerevisiae bub3 mutant strain, at 50.0 µM, active compounds read high
Method in brief: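 Readout: yeast growth inhibition, expressed relative to vehicle-only wells. The test organism is a mutant strain from a panel with lesions in DNA repair or checkpoint genes.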

[6] = NCI Yeast Anticancer Drug Screen. Data for the mlh1 rad18 strain (AID 175); conditions: S. cerevisiae mlh1 rad18 strain growth inhibition; at 50.0 µM; active compounds read high
Method in brief: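 Yeast w/ defined DNA-repair lesions; compound exposure; growth vs vehicle controls → % inhibition.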

Measured: growth inhibition

COC(=O)c1ccc(/C=C(\c2ccc([N+](=O)[O-])o2)S(=O)(=O)c2ccc(NC(C)=O)cc2)o1
active: [1] 84.7% | [3] 90.8% | [4] 71.7% | [6] 88.5%
inactive: [2] 66% | [5] 34.8%

CCCC(P(=O)(c1ccccc1)c1ccccc1)[P+](CC)(c1ccccc1)c1ccccc1 (stereo not drawn)
active: [1] 84.6% | [2] 78.2% | [3] 85.9% | [5] 81.7% | [6] 77.8%
inactive: [4] 54.6%

O=C(O)c1ccc(C(=O)O)c(C(=O)Nc2ccc3c(c2)C(=O)c2ccccc2-3)c1
inactive: [1] 41.9% | [2] -26.6% | [3] -2.15% | [4] -2.85% | [5] 9.7% | [6] 48.9%

CCCCCCCCCCCCCCCCOc1ccc2ccccc2c1
inactive: [1] 4.15% | [2] -6.25% | [3] 14.9% | [4] -56.4% | [5] 10.2% | [6] 29.2%

Nc1ccccc1CN1C(=O)CCC1=O
inactive: [1] 0.25% | [2] -6.8% | [3] -12.4% | [4] -14.9% | [5] -10.1% | [6] -14.2%

c1ccc(-c2ccc[n+](C[n+]3cccc(-c4ccccn4)c3)c2)nc1
inactive: [1] 10.2% | [2] -10.5% | [3] -22.9% | [4] -8.5% | [5] -3.8% | [6] 33.1%

COc1ccc2c(c1)OC1c3ccccc3OCC21 (stereo not drawn)
inactive: [1] 26.1% | [2] 11.6% | [3] 15.8% | [4] 12.3% | [5] 27.9% | [6] 30.2%

CC(=O)N(C1CCCCC1)C1CCCCC1
inactive: [1] 30.2% | [2] 20.6% | [3] 13.4% | [4] -2.05% | [5] -2.2% | [6] 45%

CC(=O)Nc1ccc2c(c1)Cc1cc(NC(C)=O)c(Cl)cc1-2
inactive: [1] 3.15% | [2] 11.9% | [3] -1.45% | [4] 7.95% | [5] -2.35% | [6] -1.2%

CN(C)CCN1C(=O)CC[C@@]2(C)C1=CC[C@@H]1[C@@H]2CC[C@@]2(C)[C@H]1CC[C@]2(C)O
inactive: [1] -21.7% | [2] -12.8% | [3] -18.6% | [4] -11.1% | [5] -0.1% | [6] -9.15%

COc1ccc2c(c1)CCC1C(=O)NN=C21 (stereo not drawn)
inactive: [1] 12.8% | [2] -4.1% | [3] -5.6% | [4] -43.4% | [5] -23.1% | [6] -8%

O=C(NCc1ccco1)Nc1ccccc1Cl
inactive: [1] -24.9% | [2] -0.2% | [3] -6.2% | [4] 45.8% | [5] 4.25% | [6] -11%

CNC1C(CO)OC(n2cnc3c(=O)[nH]cnc32)C1O (stereo not drawn)
inactive: [1] 12.2% | [2] -6.45% | [3] -11.4% | [4] -9.1% | [5] -9.2% | [6] 13.6%

O=C(COc1cc(Cl)c(Cl)cc1Cl)Nc1ccccc1Br
inactive: [1] 2.5% | [2] -6.9% | [3] 0.1% | [4] -15.9% | [5] 2.2% | [6] -8.85%

CCOC(=O)c1ccc(NCc2ccc3nc(OC)c(OC)nc3c2)cc1
inactive: [1] -5.7% | [2] -20.5% | [3] -13.7% | [4] 14.9% | [5] 6.85% | [6] -19.4%

Cc1ccc(S/C=C/Sc2ccc(C)cc2)cc1
inactive: [1] 15.1% | [2] 8.15% | [3] 3.55% | [4] -14.6% | [5] 22.9% | [6] 36%

c1ccc(-c2[nH]nc3nc4c(nc23)CCCC4)cc1
inactive: [1] 7.4% | [2] -5.3% | [3] -5.1% | [4] -32.9% | [5] -33% | [6] 6.6%

Nc1ccccc1S(=O)O
inactive: [1] -4% | [2] 8.55% | [3] 14.9% | [4] 7.7% | [5] -25.9% | [6] 13.1%

O=C1CC[C@@H](NC(=O)Cc2ccccc2)C(=O)N1
inactive: [1] -6.65% | [2] -19.3% | [3] -12.8% | [4] -6.75% | [5] 2.25% | [6] -9.1%

CC(=O)Nc1cc(C)c(C(=O)O)c(C)c1
inactive: [1] -26.5% | [2] -19.4% | [3] -9.35% | [4] -18.1% | [5] -24.9% | [6] -21.4%

COC(=O)C(OC)(OC)C(O)c1ccccc1 (stereo not drawn)
inactive: [1] 34.4% | [2] 4.6% | [3] 49% | [4] 4.95% | [5] -9.35% | [6] 6.8%

Nc1[nH]c(=S)[nH]c(=O)c1N=Nc1c(Br)cc(S(N)(=O)=O)cc1Br
inactive: [1] 4.65% | [2] -15.9% | [3] -24.1% | [4] -24.9% | [5] 9.2% | [6] 0.25%

CSc1nc(Cl)nc2[nH]ncc12
inactive: [1] 11.3% | [2] -5.4% | [3] 1.1% | [4] -17.3% | [5] 4.45% | [6] 30.9%

C[N+](C)([O-])CCCNc1ccnc2cccc([N+](=O)[O-])c12
inactive: [1] 24.1% | [2] 6.6% | [3] 28.9% | [4] 8.4% | [5] 9.95% | [6] -21.4%

CCCCNc1ccc2c(C)c(Cc3ccccc3)c(=O)oc2c1
inactive: [1] 9.3% | [2] -7.5% | [3] 20.3% | [4] 2.35% | [5] 4.65% | [6] -11%

NC(=S)N/N=C(\c1ccccc1)c1cccc2ccccc12
inactive: [1] 5.1% | [2] 50.7% | [3] 59% | [4] -35.3% | [5] 58.5% | [6] 33.5%

O=S(=O)(O)SCCCNCCCCCCCCNCCCSS(=O)(=O)O
inactive: [1] -18.6% | [2] -8.85% | [3] -1.6% | [4] -13.3% | [5] 8.45% | [6] 3.45%

O=c1c(Cl)c(-c2cccc3ccccc23)oc2ccccc12
inactive: [1] -14.3% | [2] 1.8% | [3] 4.2% | [4] -40.6% | [5] 9.2% | [6] -15.4%

OC(Cc1cccnc1)(c1ccccc1)c1cccc2ccccc12 (stereo not drawn)
inactive: [1] 12.3% | [2] 13.8% | [3] -2.3% | [4] 7.45% | [5] 10.5% | [6] 13.9%

CCCc1cc2c3c(c(=O)oc2cc1O)CCCC3
active: [1] 94.8% | [2] 75.6% | [3] 92.5% | [4] 89% | [5] 92.7% | [6] 96.4%

Nc1ccc(C(=O)NCCCC(=O)O)cc1
inactive: [1] -1.85% | [2] 19.2% | [3] -1.75% | [4] 0.85% | [5] -3.75% | [6] -14.6%

Nc1nc(-c2ccccc2)c(Cl)c(-c2cc(Cl)ccc2O)n1
inactive: [1] -1.45% | [2] -1.3% | [3] -10.4% | [4] 25.3% | [5] 4.25% | [6] 2.7%

O=C1C(CO)=C[C@@H](O)[C@H]2O[C@@H]12
inactive: [1] 8.25% | [2] 1.5% | [3] 12.6% | [4] 6.8% | [5] 15.9% | [6] 17.4%

Cc1c(C)c(C(Cl)(Cl)Cl)c(C)c(C)c1Br
inactive: [1] -0.7% | [2] 4.8% | [3] -0.75% | [4] 8.15% | [5] 3.6% | [6] -7.3%

CCCCC(SC(CC)(CC)C(N)=O)C(N)=O (stereo not drawn)
inactive: [1] 8% | [2] -6.5% | [3] 6.55% | [4] -28.9% | [5] 8.7% | [6] -5.6%

CC(=O)NC(C(=O)NC(CSCc1ccccc1)C(=O)O)=C(C)C (stereo not drawn)
inactive: [1] -2.05% | [2] -13.5% | [3] 8.9% | [4] 3.1% | [5] -36.4% | [6] -11.3%

COC(=O)CC(c1ccc(OC)cc1)c1cc2c(cc1OC)OCO2 (stereo not drawn)
inactive: [1] 3.45% | [2] 3.75% | [3] 2.75% | [4] 7.5% | [5] 18.3% | [6] 15.5%

CCN(CC)CCNc1ccc2ncn3c4ccc(OC)cc4c(=O)c1c23
inactive: [1] 4.35% | [2] -1.9% | [3] -34.9% | [4] 18.6% | [5] 20.9% | [6] 34.2%
